Results taken from PubChem BioAssay AID1007 (NMMLSC, 2008).
Among all 190,000 compounds or so, about 80 (0.04%) were called active. Cut-off read from the data, not from the text of the source: active = inhibition above about 40%. A selection follows.

biological target: Bcl-2-like protein 1 (Homo sapiens) (UniProt Q07817); assay: inhibitors of Bim-Bcl-XL binding, primary screen, biochemical, multiplexed, bead flow cytometry, human Bcl-XL (AID 1007); conditions: Bim peptide-Bcl-XL binding, fluorescence, at 10 µM, stronger effect = higher value
Sequence (Q07817 whole entry, looked up): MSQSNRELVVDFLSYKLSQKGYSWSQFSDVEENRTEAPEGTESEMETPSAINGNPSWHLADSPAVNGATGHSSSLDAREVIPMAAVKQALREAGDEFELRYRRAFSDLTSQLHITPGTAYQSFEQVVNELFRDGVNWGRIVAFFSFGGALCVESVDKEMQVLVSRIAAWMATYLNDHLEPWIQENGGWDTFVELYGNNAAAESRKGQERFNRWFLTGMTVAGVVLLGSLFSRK

inhibition, inactive:
O=C1COc2ccc(C(=O)COC(=O)c3cccnc3Cl)cc2N1 -3%, O=C(CCS(=O)(=O)Cc1ccccc1)Nc1ccc2c(c1)OCCO2 0%, NC1=NC2(CCCCC2)N(c2ccc(F)cc2F)C(N)=N1 -6%, COc1ccc2ccccc2c1CNc1nnnn1C 1%, CC(C)(C)NC(=O)COC(=O)c1cc(Br)ccc1Cl -9%, O=C(OCC(=O)N1CCOCC1)c1ccc(N2CCOCC2)c([N+](=O)[O-])c1 1%, Cc1nc(-c2ccc(Cl)cc2)sc1C(=O)CBr 0%, Cc1cccc(NC(=O)c2cccc(C(F)(F)F)c2)c1 -3%, CC[N+]1(CC)CC2=Cc3ccccc3CC2C1 (centres undefined) -4%, CNC(=O)NC(=O)C(OC(=O)c1cccc(S(=O)(=O)N2CCCCC2)c1)c1ccccc1 (centres undefined) -4%, CCCn1c(NC(=O)C23CC4CC(CC(O)(C4)C2)C3)nc2ccccc21 -2%, Cc1cc(C)n(CCNCc2c(C(=O)N3C[C@@H](C)O[C@@H](C)C3)nc3ccc(Cl)cn23)n1 -1%, O=C(N/N=C/c1ccccc1O)/C(=C/c1ccccc1)CCO -10%, CCOc1ccc(CCN2C(=O)c3cccnc3C2=O)cc1OCC 0%, CC(=O)c1c(Nc2ccccc2)sc(C(=O)c2ccccc2)c1C -6%, COc1ccc2nc(Nc3nc(-c4ccncc4)cs3)sc2c1 -1%, Cc1ccc(-c2c(C)n([O-])c3c([n+]2=O)CCC3)cc1 -3%, O=C(CO/N=C/c1ccccc1OC(F)F)NC1CCCC1 1%, Cc1ccccc1N(C(=O)Cc1cccs1)C(C(=O)NC1CCCCC1)c1cn(C)nc1C (centres undefined) -5%, Cc1cc(NC(=O)CSc2nccn2-c2ccc([N+](=O)[O-])cc2)no1 -15%, Cc1nnc(SCC(=O)NNC(=O)c2ccc(Cl)cc2)n1CC1CCCO1 (centres undefined) -6%, Cc1ccc(N(C(=O)Cc2cccs2)C(C(=O)NCC2CCCO2)c2ccncc2)cc1 (centres undefined) 2%, Cc1cccc(N2CCN(c3ccc(C(N)=O)cc3[N+](=O)[O-])CC2)c1C 0%, CCOc1ncccc1C(=O)N(CC)CC(=O)Nc1ccc(NC(C)=O)cc1 -9%, CN(c1ccccc1)S(=O)(=O)c1cc(C(=O)Nc2nc3ccccc3[nH]2)ccc1Cl 8%, COC(=O)CN1C(=S)N(c2ccccc2)C(=O)C1CC(=O)Nc1ccc(Cl)cc1 (centres undefined) -5%, N#C/C(=C(/O)COC(=O)COc1ccc(Cl)cc1)c1nc2ccccc2[nH]1 -11%, COCCCNC(=S)NCCNc1nc2cc(C)c(C)cc2cc1C#N -1%, S=C(NCC1CCCO1)N1CCN(c2ccc(Cl)c(Cl)c2)CC1 (centres undefined) -1%, CCn1cnc2scc(-c3ccc(C)c(C)c3)c2c1=O 0%, CC(C)Oc1ccc(CCc2nnc(SCC(=O)O)n2-c2ccccc2)cc1 -5%, COc1ccccc1OCC(=O)OCn1c(SC)nnc(C)c1=O -7%, N=C1/C(=C/c2cccn2-c2cccc([N+](=O)[O-])c2)C(=O)N=C2SC=CN12 -5%, Cc1c(C(=O)NCCN2C(=O)S/C(=C\c3cccs3)C2=O)cccc1[N+](=O)[O-] -6%, CCCn1nc(NS(=O)(=O)c2ccccc2)c2cc3cc(C)ccc3nc21 0%, Cc1ccc(NC(=O)CSc2nc(CSc3ccc(C)cc3)cc(=O)[nH]2)cc1 -1%, CN(C)C(CNC(=O)Cc1ccc([N+](=O)[O-])cc1)c1ccccc1 (centres undefined) -1%, S=c1[nH]nc(-c2cccs2)n1/N=C/c1cccs1 1%, FC(F)(F)c1cccc(Cc2noc(CN3CCC(N4CCCCC4)CC3)n2)c1 0%, COc1ccc(C/C(C)=N/NC(=O)c2ccncc2)cc1 -3%, Cc1ccc(N(C(=O)c2ccc(S(=O)(=O)N(C)C)cc2)C2C=CS(=O)(=O)C2)cc1 (centres undefined) 0%, Cc1ccc(C(=O)/C=C/Nc2ccc(S(=O)(=O)Nc3onc(C)c3C)cc2)cc1 -1%, O=C(CNCc1ccc(Cl)cc1)Nc1cccc(C(=O)O)c1 -5%, CNS(=O)(=O)c1ccc(NC(=O)C2CC(=O)N(c3ccc(Cl)cc3)C2)cc1 (centres undefined) -2%, CC(=O)Nc1ccc(NC(=O)C(C)n2c3ccccc3c3nc(=O)cc(C)n32)cc1 (centres undefined) 0%, O=C(O)c1cccc(NC(=S)N/N=C/c2c[nH]c3ccccc23)c1 -4%, CCOC(=O)CN1C(=O)N[C@@H](c2ccc(Br)cc2)C(C(C)=O)=C1C -2%, COc1ccc(C(C(=O)NC2CCCCC2)N(C(=O)Cc2c[nH]c3ccccc23)c2ccccc2)cc1OC (centres undefined) 10%, COc1cc(CN(C)Cc2nc3cc(C(F)(F)F)ccc3c(=O)[nH]2)ccc1OC(F)F 0%, COCCN(CCOC)S(=O)(=O)c1ccc(/C(O)=C(\C#N)c2nc3ccccc3[nH]2)cc1 -3%, O=C(NCc1ccccc1Cl)C1CCCO1 (centres undefined) 2%, O=C(O)c1ccccc1-c1ccccc1C(=O)NCc1cccnc1 -2%, Cc1ccccc1-n1nc(SCC(=O)O)sc1=S 2%, COc1ccc(-c2[nH]ncc2CN(C)Cc2cc(C)[nH]n2)c(F)c1 -3%, CCOCCCNC(=S)N1CCC(NC(=O)C2CCCCC2)CC1 -3%, CNC(=S)N/N=C/c1cn(Cc2ccc(C)cc2)c2ccccc12 -5%, COc1ccc(C(=O)C2CCCN(C(=O)c3cc4nc(C)cc(C)n4n3)C2)cc1F (centres undefined) -2%, CC(C)NC(=O)C(=O)NCCCOC(C)C -6%, NC(=S)N/N=C/c1coc2cc(Cl)ccc2c1=O -5%, Cc1ccc(Nc2nnc(SCC(=O)c3cc4ccccc4o3)s2)cc1C -20%, COc1cc(NC(=S)N2CCCC(C)C2)c(OC)cc1Cl (centres undefined) -7%, CC(C)COP(=O)(c1ccc(N(C)C)cc1)C(Nc1ccccc1)c1cccnc1 (centres undefined) -15%, CC1CC(=S)Nc2ccccc2N1Cc1ccccc1 (centres undefined) -6%, CSc1ccccc1NC(=O)Cc1ccc(Br)cc1 -4%, CCCN(CC(=O)Nc1ccccc1C)C(=O)c1cc(=O)[nH]c2ccccc12 2%, Cc1cc(=O)oc2c1c(C)nn2-c1ccc(Cl)cc1 1%, COc1ccc(C(C)=O)cc1CSc1nc2nc(C)cc(C)n2n1 -2%, Cc1nc(S(=O)(=O)c2ccc(Br)cc2)nc2c1CCC2 0%, COc1cc(C(=O)N2C(=O)c3cccc(N)c3C2=O)cc(OC)c1OC -2%, Cc1ccc(C)c(OCC(=O)N2CCN(C(=O)c3ccco3)CC2)c1 -8%, COc1cc(C(=O)Nc2cc(C(F)(F)F)ccc2N2CCOCC2)ccc1O -6%, CCCn1nc(Oc2nc(NC(C)C)nc(N(C)C)n2)ccc1=O -2%, NS(=O)(=O)c1ccc(NC(=O)/C=C/c2ccccc2Cl)cc1 1%, NNC(=O)COc1ccc(C2SCCS2)cc1 0%, COc1ccc(-n2nnnc2SCC(=O)NCc2cccs2)cc1 1%, Cn1c(-c2ccc(F)cc2)cnc1SCC(=O)NNC(=O)Cc1ccccc1 0%, Cc1ccc(CC(=O)Nc2cccc(C#N)c2)cc1 -4%, C[C@H](NC(=O)c1ccccc1Cl)C(=O)OCCOc1cccc(Cl)c1 -14%, Cn1nnnc1NCc1ccc(Cl)c(Cl)c1 0%, COc1ccc(CNC(=O)C2CCN(S(C)(=O)=O)CC2)cc1 -3%, CC(Nc1ccccc1)c1cccnc1 (centres undefined) -2%, CCOC(=O)NC(=O)CSc1nnc(SCCC(=O)O)s1 -10%, O=C(Nc1ccccc1-c1ccccc1)c1cccs1 -3%, CC(C)(C)c1ccc(C(=O)NCc2nnc(SCC(=O)N3CCCc4ccccc43)n2-c2ccccc2)cc1 -8%, Cc1ccc(O)c(-c2cc(C(=O)NCc3ccccc3)[nH]n2)c1 -3%, C/C(N)=C(/C#N)C(=O)COC(=O)c1cc(-c2cccc(Br)c2)nc2ccccc12 -1%, CCOC(=O)N1CCN(C(=O)c2ccccc2N(Cc2ccccc2)S(=O)(=O)c2ccc(OC)cc2)CC1 0%, Cc1ccc(S(=O)(=O)/N=S(\C)C(C)C)cc1 (centres undefined) -3%, COc1ccccc1CNC(=O)CNC(=O)c1cn(-c2ccccc2OC)c(=O)c2ccccc12 -2%, CC(=O)OC(COc1ccc(F)cc1)Cn1cnc2ccccc21 (centres undefined) -4%, O=C(Nc1ccc(F)c([N+](=O)[O-])c1)C1CC(=O)N(Cc2ccccc2)C1 (centres undefined) 0%, Cc1ccnc2nc(C(=O)OCC(=O)N(CC(C)C)CC(C)C)nn12 -7%, Cc1ccc(OCC(=O)Nc2ccccc2Sc2ccc(Cl)cc2)c([N+](=O)[O-])n1 0%, O=C1N/C(=N\N=C\c2ccco2)SC1Cc1ccc(F)cc1 (centres undefined) -4%, CCNC(=O)NC(=O)C(C)OC(=O)C1CCN(S(=O)(=O)c2ccccc2F)CC1 (centres undefined) -2%, CN1CCN(/N=C2/C(=O)Nc3ccc([N+](=O)[O-])cc32)CC1 0%, COc1ccc(CN2CCC(c3nc4ccc(Cl)cc4[nH]3)CC2)cc1 0%, CC(=O)Nc1ccc(S(=O)(=O)N(C)c2ccc(OCC(=O)OCC(=O)N3CCCCC3)cc2)cc1 -3%, Cc1cc(C)cc(NC(=O)COC(=O)c2cc(C)oc2C)c1 -4%, O=C(CN1CCN(C/C=C/c2ccccc2)CC1)Nc1ccc(F)cc1F -1%, CN=C(c1ccccc1)c1c(C)cccc1C -9%, COc1cccc(OCCCN2CCCCCC2)c1 -1%, Cc1cc(O)ccc1NC1=CC(=O)CC(C)(C)C1 0%, C#CCNC(=O)C1=C[C@@H](c2ccccc2)[C@H](CCCO)[C@@H](OCC)O1 -1%
